Laboratory results from publication PMC4336329 (PLoS ONE, 2015).
Hit rate of the full screen: of about 310,000 compounds, about 14,000 (4.5%) showed an effect of 50% or more. The effect is printed as a negative number. The sample holds strong results, similar compounds and a random draw of the others, so the mix is not that of the screen.

Molecular target: human ether-à-go-go-related gene (hERG) potassium channel (human, UniProt Q12809)
Test: primary screen, population patch clamp on CHO cells stably expressing hERG; higher = less effect of the substance
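Further: peak tail current of the secondary pulse compared with the same well before compound.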

human ether-à-go-go-related gene (hERG) potassium channel, sequence (Q12809 whole entry, looked up): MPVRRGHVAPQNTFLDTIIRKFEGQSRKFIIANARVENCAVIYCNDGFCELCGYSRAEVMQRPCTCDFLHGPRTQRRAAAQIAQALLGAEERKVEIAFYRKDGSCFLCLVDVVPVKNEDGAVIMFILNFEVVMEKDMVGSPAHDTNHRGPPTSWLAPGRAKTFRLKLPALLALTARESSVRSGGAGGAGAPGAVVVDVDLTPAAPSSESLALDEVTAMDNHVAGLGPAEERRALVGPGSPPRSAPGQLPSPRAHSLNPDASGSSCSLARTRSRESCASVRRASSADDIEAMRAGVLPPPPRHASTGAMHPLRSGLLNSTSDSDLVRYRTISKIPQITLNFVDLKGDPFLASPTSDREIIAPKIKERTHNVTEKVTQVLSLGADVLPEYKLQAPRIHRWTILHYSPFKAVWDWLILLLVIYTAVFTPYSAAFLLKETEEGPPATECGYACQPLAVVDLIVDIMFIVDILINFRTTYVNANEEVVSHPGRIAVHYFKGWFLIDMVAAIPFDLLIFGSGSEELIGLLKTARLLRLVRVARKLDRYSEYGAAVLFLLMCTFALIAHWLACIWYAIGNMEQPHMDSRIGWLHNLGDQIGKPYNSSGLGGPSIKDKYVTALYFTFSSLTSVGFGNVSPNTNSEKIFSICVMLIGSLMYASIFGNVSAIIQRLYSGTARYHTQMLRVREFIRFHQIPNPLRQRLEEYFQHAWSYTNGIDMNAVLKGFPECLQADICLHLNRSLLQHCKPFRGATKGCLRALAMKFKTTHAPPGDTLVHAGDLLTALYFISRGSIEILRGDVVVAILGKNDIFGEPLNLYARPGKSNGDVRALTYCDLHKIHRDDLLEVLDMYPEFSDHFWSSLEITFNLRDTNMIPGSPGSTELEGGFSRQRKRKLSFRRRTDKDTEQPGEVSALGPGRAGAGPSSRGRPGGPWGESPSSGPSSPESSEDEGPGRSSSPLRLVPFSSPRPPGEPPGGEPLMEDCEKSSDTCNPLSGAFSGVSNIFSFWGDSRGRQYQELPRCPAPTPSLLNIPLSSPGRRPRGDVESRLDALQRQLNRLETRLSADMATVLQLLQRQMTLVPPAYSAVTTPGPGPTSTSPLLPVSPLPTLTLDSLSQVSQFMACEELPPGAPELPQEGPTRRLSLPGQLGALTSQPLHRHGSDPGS

Going from `O=C(Nc1cccc(F)c1)N1CC=C(c2ccc(Cl)cc2)CC1` to `O=C(CSc1ccc(-c2ccc(F)cc2)nn1)N1CCOCC1`, the “hERG current change (%, negative = inhibition) at 10uM” value falls from -13.8% to -17.4%.

Compared with `Cc1ccc(CN2CCN(/N=C/c3ccc(Cl)c([N+](=O)[O-])c3)CC2)cc1`, `COc1cc(/C=N/N2CCN(c3ccccc3)CC2)cc(OC)c1OC(C)=O` is lower in “hERG current change (%, negative = inhibition) at 10uM” value: -4.43% for the first, -39.4% for the second.

Compared with `CCCOC1CCCN(C(=O)c2ccc3oc(C(C)C)nc3c2)C1` (centres unmarked), `COc1ccc(NC2CCCN(C(=O)c3ccc(C(C)=O)s3)C2)cc1` (centres unmarked) is higher in “hERG current change (%, negative = inhibition) at 10uM” value: 3.64% for the first, 16.1% for the second.

Going from `Cc1ccccc1OCc1nc(-c2ccc(NC(=O)c3ccco3)cc2)no1` to `N#Cc1nc(-c2ccc(OCc3ccccc3)cc2)oc1NCCCn1ccnc1`, the “hERG current change (%, negative = inhibition) at 10uM” value falls from 5.41% to -1.96%.

Compared with `COc1ccc(N=Cc2c(O)n(Cc3ccccc3)c(=S)[nH]c2=O)c(OC)c1`, `COc1ccc(NC(=O)N(Cc2ccc(C)cc2)Cc2cccnc2)c(OC)c1` is lower in “hERG current change (%, negative = inhibition) at 10uM” value: -1.29% for the first, -10.6% for the second.

First: CC(C)[C@@H](C(=O)NCC1CCC(C(=O)O)CC1)n1nnc2ccccc2c1=O (some centres unmarked)
Second: O=C(O)C1CCN(S(=O)(=O)c2ccc(Oc3ccccc3)cc2)CC1
The “hERG current change (%, negative = inhibition) at 10uM” value of the first is higher: 19.1% for the first, 17.8% for the second.

Going from `O=C(Nc1ccccc1Cl)O/N=C(/c1ccccc1)c1ccccn1` to `NC(=S)Nc1cc2ccccc2c2ccccc12`, the “hERG current change (%, negative = inhibition) at 10uM” value rises from 6.47% to 6.65%.

Compared with `CNC(=O)CCc1[nH]c2ccccc2c1Sc1ccccc1`, `N#Cc1nc(Cc2cccc3ccccc23)oc1NCCCn1ccnc1` is lower in “hERG current change (%, negative = inhibition) at 10uM” value: 4.85% for the first, -71% for the second.

Going from `Cc1cc(C)cc(OCC(=O)N2N=C(c3cccnc3)CC2(O)C(F)(F)F)c1` (centres unmarked) to `COCCN(C(=O)COC(=O)c1cnc(C)cn1)c1c(N)n(Cc2ccccc2)c(=O)[nH]c1=O`, the “hERG current change (%, negative = inhibition) at 10uM” value rises from -15.3% to -4.85%.

Going from `COc1ccccc1S(=O)(=O)Cc1ccc(C(=O)NCCN2CCCC2)o1` to `COc1ccccc1S(=O)(=O)Cc1ccc(C(=O)NCCN2CCCCCC2)o1`, the “hERG current change (%, negative = inhibition) at 10uM” value rises from -8.12% to 2.78%.

First: COc1ccccc1S(=O)(=O)Cc1ccc(C(=O)NCCCN2CCN(c3ccc(F)cc3)CC2)o1
Second: N#Cc1nc(Cc2cccc3ccccc23)oc1NCCN1CCOCC1
The “hERG current change (%, negative = inhibition) at 10uM” value of the first is lower: -79.2% for the first, -20.3% for the second.

Compared with `Cc1cccc(N2C(=O)C(O)=C(C(=O)c3cccs3)C2c2ccc(F)cc2)n1` (centres unmarked), `Cc1cc(Nc2ccc(O)cc2)n2c(nc3ccccc32)c1C#N` is higher in “hERG current change (%, negative = inhibition) at 10uM” value: 14.9% for the first, 16.6% for the second.

Compared with `O=C(NNS(=O)(=O)c1ccccc1)C1CCCCC1`, `N#Cc1nc(-c2cccc3ccccc23)oc1NCCN1CCCCC1` is lower in “hERG current change (%, negative = inhibition) at 10uM” value: 6.38% for the first, -36.2% for the second.

Compared with `N#Cc1nc(-c2ccc(OCc3ccccc3Cl)cc2)oc1NCCCn1ccnc1`, `N#Cc1nc(-c2ccccc2)oc1NCCCn1ccnc1` is lower in “hERG current change (%, negative = inhibition) at 10uM” value: -13% for the first, -27.5% for the second.

First: Cc1ccc(OCc2nc(C#N)c(NCCCn3ccnc3)o2)cc1
Second: COc1ccc(OCc2nc(C#N)c(NCCCn3ccnc3)o2)cc1
The “hERG current change (%, negative = inhibition) at 10uM” value of the first is lower: -56% for the first, -43.4% for the second.

Going from `N#Cc1nc(COc2ccc(Br)cc2)oc1NCCN1CCOCC1` to `N#Cc1nc(COc2ccc(F)cc2)oc1NCCN1CCOCC1`, the “hERG current change (%, negative = inhibition) at 10uM” value rises from -56.6% to -12.9%.

Compared with `N#Cc1nc(COc2ccccc2)oc1NCCCn1ccnc1`, `N#Cc1nc(Cc2ccccc2)oc1NCCCn1ccnc1` is higher in “hERG current change (%, negative = inhibition) at 10uM” value: -50% for the first, -31.5% for the second.

Compared with `COc1ccccc1OCc1nc(C#N)c(NCCCn2ccnc2)o1`, `Cc1ccc(-c2nc(C#N)c(NCCCn3ccnc3)o2)cc1` is lower in “hERG current change (%, negative = inhibition) at 10uM” value: 6.7% for the first, -21.9% for the second.

Going from `N#Cc1nc(COc2ccccc2)oc1NCCN1CCOCC1` to `N#Cc1nc(-c2ccc(F)cc2)oc1NCCN1CCOCC1`, the “hERG current change (%, negative = inhibition) at 10uM” value rises from -11.3% to -0.823%.

Compared with `Cc1csc(C(C#N)C(=O)c2ccncc2)n1` (centres unmarked), `N#C/C(C(N)=O)=C1/CCc2ccccc2N1` is lower in “hERG current change (%, negative = inhibition) at 10uM” value: 19.2% for the first, -9.51% for the second.

First: CCN(CC)c1ccc(N=Cc2c(O)[nH]c(=O)[nH]c2=O)cc1
Second: COC(=O)C1=CNC=C(C(=O)OC)C1c1ccc(Cl)cc1
The “hERG current change (%, negative = inhibition) at 10uM” value of the first is higher: -1.25% for the first, -8.91% for the second.

Going from `CCOC(=O)Nc1ccc2c(c1)Sc1ccccc1N2C(=O)CCN1CCOCC1` to `N#Cc1nc(-c2ccco2)oc1NCCCN1CCOCC1`, the “hERG current change (%, negative = inhibition) at 10uM” value falls from -17.6% to -54.9%.
